A3G deaminase = APOBEC3G (human) deaminase inhibition; recombinant A3G, ssDNA deamination FAM/TAMRA fluorescence; inhibition, % at 20 µM; 330,000 compounds, 0.28% hits;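 active = inhibition of at least 40% at 20 µM, with no more than 30% in the related APOBEC3A deaminase screen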;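 note: plate controls were DMSO wells with A3G for no effect and wells lacking A3G enzyme for full effect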
Target sequence (Q9HC16 whole entry, looked up): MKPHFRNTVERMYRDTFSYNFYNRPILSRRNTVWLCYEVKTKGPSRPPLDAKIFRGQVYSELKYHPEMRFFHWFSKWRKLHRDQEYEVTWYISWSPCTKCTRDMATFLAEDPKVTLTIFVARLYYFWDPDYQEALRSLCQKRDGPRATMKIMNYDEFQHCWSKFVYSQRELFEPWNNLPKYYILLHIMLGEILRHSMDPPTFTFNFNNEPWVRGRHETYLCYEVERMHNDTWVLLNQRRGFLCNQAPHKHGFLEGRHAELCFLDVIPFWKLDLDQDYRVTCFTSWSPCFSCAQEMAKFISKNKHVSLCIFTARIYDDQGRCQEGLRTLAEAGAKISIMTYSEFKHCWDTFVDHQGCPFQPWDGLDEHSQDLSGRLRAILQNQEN
PfM18AAP inh = PfM18AAP enzyme inhibition; inhibition, % at 7.35 µM; recombinant PfM18AAP, H-Glu-NHMec fluorogenic cleavage; 290,000 compounds, 1.2% hits;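 active = inhibition above the campaign mean inhibition over all tested compounds plus 3 SD, cut at about 28% in these data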;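 note: 0% = plate median of test compound wells and 100% = 2 mM ZnCl2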
PfGluPho inh = PfG6PD (Plasmodium falciparum) enzyme inhibition; PfGluPho enzyme, NADPH resazurin-diaphorase fluorescence; inhibition, % at 20 µM; 350,000 compounds, 0.78% hits; AID 504690;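 active = inhibition reaching at least a set limit at 20 µM in the primary screen, cut at about 59% in these data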;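 note: 0% = DMSO wells with substrate and 100% = DMSO wells lacking glucose-6-phosphate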
Yeast superoxide = yeast age-related superoxide inhibition as caloric restriction mimetic; S. cerevisiae aged cells, superoxide DHE fluorescence; hits give low values; superoxide response (% of plate mean), % at 10 µM; 330,000 compounds, 0.18% hits; AID 2690;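 active = superoxide response under a set limit, about three screen SD below normal, cut at about 65% in these data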;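 note: yeast aged for seven days with compound at 30 °C before DHE staining; 100% = average MFI of all compound-treated wells on the plate with controls excluded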
A3A deaminase = human APOBEC3A DNA deaminase inhibition; recombinant A3A, FAM/TAMRA ssDNA deamination fluorescence; 330,000 compounds, 0.41% hits; inhibition, % at 20 µM; AID 493011;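 active = at least 40% inhibition at 20 µM here, with at most 30% in a related deaminase screen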;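 note: plate controls were A3A with DMSO for no effect and wells lacking A3A enzyme for full effect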
Target sequence (P31941 whole entry, looked up): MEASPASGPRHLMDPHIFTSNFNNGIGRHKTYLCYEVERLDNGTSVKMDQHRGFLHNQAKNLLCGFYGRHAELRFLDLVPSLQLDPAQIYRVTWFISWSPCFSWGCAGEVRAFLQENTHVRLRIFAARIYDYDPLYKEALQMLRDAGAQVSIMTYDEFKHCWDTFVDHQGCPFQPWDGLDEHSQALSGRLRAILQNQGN
PfG6PD confirm = confirmation of Plasmodium falciparum G6PD inhibitors; recombinant PfGluPho, NADPH-diaphorase-resazurin fluorescence; inhibition, % at 20 µM; shares compounds with PfGluPho inh; 2,400 compounds, 34% hits; AID 504753;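 active = inhibition of at least 50% at 20 µM in any single replicate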;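 note: 0% = DMSO with substrate and 100% = DMSO lacking glucose-6-phosphate substrate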
Diaphorase 10uM = inhibits diaphorase or oxidizes, flagging false PfG6PD hits. 820 compounds, 39% hits. inhibition, % at 20 µM. diaphorase-coupled resazurin reduction, fluorescence, NADPH 10 uM. shares compounds with PfGluPho inh;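 active = average inhibition reaching 50% or more with the compound at 20 µM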;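 note: resorufin red fluorescence formed as diaphorase reduces resazurin using NADPH; 0% = DMSO with enzyme and 100% = DMSO without enzyme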
Diaph ctr 30uM = inhibits diaphorase or oxidizes, flagging false PfG6PD hits | shares compounds with PfGluPho inh | Diaphorase/resazurin coupled assay, resorufin fluorescence, 30 uM NADPH | inhibition, % at 20 µM | 820 compounds, 29% hits;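 active = inhibition averaging 50% or more, tested at 20 µM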;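 note: 0% = DMSO with enzyme and 100% = DMSO wells lacking diaphorase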
Numbers without * were called inactive; x = no result given. Most compounds without a hit are left out; they make up all but 2.4% or so of the library.

SMILES	A3G deaminase	PfM18AAP inh	PfGluPho inh	Yeast superoxide	A3A deaminase	PfG6PD confirm	Diaphorase 10uM	Diaph ctr 30uM
Cc1c(C(=O)Nc2cccc([N+](=O)[O-])c2)cnn1-c1ccccc1	2	-17	74*	103	2	27	x	x
Oc1ccc(N2CCN(c3nc(-c4cccs4)nc4ccccc34)CC2)cc1	6	27	60*	88	-4	6	x	x
CCOC(=O)c1ccc(N=C2SC(C(=O)NC)CC(=O)N2Cc2ccc(F)cc2)cc1 (stereo unspecified)	1	4	5	104	-3	x	x	x
COc1cccc(NC(=O)CN(C)C(=O)c2cc(-c3cccc(Br)c3)nc3ccccc23)c1	-6	x	8	95	-1	x	x	x
Cc1cc(C)c(S(=O)(=O)Nc2ccc3c4c(cccc24)CC3)c(C)c1	-5	-1	91*	109	3	30	x	x
CC(Cc1ccc(O)c(O)c1)C(C)Cc1ccc(O)c(O)c1 (stereo unspecified)	3	x	84*	120	3	61*	0	3
COc1ccc(-n2c(N)c(C(=O)NCc3ccco3)sc2=S)cc1	0	3	48	105	2	x	x	x
Cc1ccc(Cl)c(OCC(=O)NC2CCN(Cc3ccccc3)CC2)c1	-7	x	-2	98	0	x	x	x
CN(C)c1ccc2nc3ccc(=[N+](C)C)cc-3sc2c1	26	22	112*	84	26	84*	79*	78*
COCCN1C=C2C(=O)C(C)(OC(=O)CCC(=O)OC)C(=O)C(Br)=C2C=C1c1ccc(OC)cc1 (stereo unspecified)	-5	x	94*	109	-2	44	x	x
Cc1cc(C(=O)COc2cccc(-n3cnnn3)c2)c(C)n1-c1ccccc1	-1	4	74*	100	0	26	x	x
Cc1ccc2cccc(NS(=O)(=O)c3ccccc3)c2n1	-2	8	139*	86	-1	105*	102*	80*
CCC1(CC)Cc2ccccc2-c2nc(NN)[nH]c(=O)c21	-2	4	76*	93	5	31	x	x
N#Cc1ccc(/C=N/NC(=S)Nc2ccc(S(=O)(=O)N3CCOCC3)cc2)cc1	-5	3	1	90	1	x	x	x
C[n+]1ccccc1/C=C/c1ccc(C#N)cc1	x	3	6	93	x	x	x	x
CCOC(=O)N/N=C/c1ccccc1F	-5	0	15	102	-3	x	x	x
O=C1C=CC(=O)c2c(O)c(N3CCN(CCO)CC3)c(Cl)c(O)c21	x	x	103*	x	x	89*	54*	57*
COc1cn(-c2ccccc2)nc1C(=O)Nc1ccc(C)cc1Cl	-6	-1	7	123	5	x	x	x
CCC(C)Sc1ccc([C@@H]2[C@@H]3C(=O)N(CC)C(=O)[C@@H]3[C@]3(C(=O)OC)CCCCN23)cc1 (stereo partly specified)	-11	x	12	112	-3	x	x	x
CCC(C)NC(=O)c1cn(-c2cccc(OC)c2)c(=O)c2ccccc12 (stereo unspecified)	-6	2	7	129	-3	x	x	x
COc1ccc(C(=O)COc2ccc(F)cc2)c(O)c1	2	2	-1	109	-1	x	x	x
O=C(CSc1nnc2c(n1)[nH]c1ccccc12)Nc1cccc(S(=O)(=O)N2CCOCC2)c1	6	2	62*	106	15	16	x	x
Cc1ccc(C)c(CSC2=NCCN2S(=O)(=O)c2ccccc2)c1	-3	-4	62*	103	2	-3	x	x
COc1ccc(C(=O)/C(C#N)=N/Nc2cccc([N+](=O)[O-])c2)cc1	x	9	-20	x	x	x	x	x
CC1CCCC(C)N1C(=O)COC(=O)CSc1ccc([N+](=O)[O-])cc1 (stereo unspecified)	-3	x	64*	x	-4	1	x	x
SMILES	A3G deaminase	PfM18AAP inh	PfGluPho inh	Yeast superoxide	A3A deaminase	PfG6PD confirm	Diaphorase 10uM	Diaph ctr 30uM
Cc1c(C#N)c(N)nc(Cl)c1C#N	-4	-5	-12	108	-1	x	x	x
CCOC(=O)CSc1nc2nc(Cl)c(Cl)nc2[nH]1	x	x	81*	x	x	47	x	x
COc1ccc2nc(Nc3nc(CSc4ccc(C)cc4)cc(=O)[nH]3)nc(C)c2c1	-3	-3	7	117	-2	x	x	x
CCOc1ccccc1NS(=O)(=O)c1cccs1	0	0	99*	94	2	72*	68*	61*
O=c1c2cn[nH]c2[nH]c(=S)n1-c1ccccc1	-12	27	59*	116	-14	0	x	x
Cc1cccc(C(=O)Nc2nnc(S(=O)(=O)N3CCOCC3)s2)c1	4	3	68*	97	1	61*	48	41
C[C@@H]1CN([C@@H](C)CO)C(=O)CCCn2cc(nn2)CO[C@H]1CN(C)S(=O)(=O)c1ccc(Cl)cc1	x	x	-20	x	x	x	x	x
Cc1ccc(Cc2c(-c3ccc(F)cc3)nc3ccc(Cl)cn23)cc1	x	x	62*	x	x	-18	x	x
O=C1S/C(=C/c2ccc(N3CCOCC3)o2)C(=O)N1Cc1ccc(F)cc1	3	2	44	108	13	x	x	x
NC(=S)NN=Cc1nccc2c(N)cccc12	x	x	100*	x	x	49	x	x
C[C@H](CO)N1C[C@H](C)[C@@H](CN(C)S(=O)(=O)c2ccccc2F)Oc2ncc(Br)cc2C1=O	x	x	-1	x	x	x	x	x
COC(=O)CCC(=O)OC1(C)C(=O)C2=CN(c3ccc(OC)cc3)C(c3ccc(OC)cc3)=CC2=C(Br)C1=O (stereo unspecified)	-11	x	71*	86	-1	48*	31	24
Cc1c(Cl)cccc1Nc1ncccc1C(=O)OCC(O)CO (stereo unspecified)	-7	-9	x	103	0	x	x	x
O=C(NCc1ccccc1)c1ccc2nc(-c3ccco3)c(-c3ccco3)nc2c1	86	14	44	89	91	x	x	x
CCc1ccc(OCC(=O)Nc2ccc3oc(=O)ccc3c2)cc1	-15	-1	-3	98	-5	x	x	x
CCCCCn1c(N2CCC(Cc3ccccc3)CC2)nc2c1c(=O)[nH]c(=O)n2C	3	-2	66*	114	3	-12	x	x
COc1ccc(Cl)cc1NC(=O)CN(C(=O)c1ccco1)C1CCCCC1	-6	8	63*	134	-5	31	x	x
O=C(Nc1ccncc1)Nc1cc(Cl)ccc1Cl	-2	0	3	102	5	x	x	x
CN(C)S(=O)(=O)c1ccc(S(=O)(=O)NCc2cccs2)cc1	-2	2	3	91	0	x	x	x
O=C(CSc1nnc2c(n1)[nH]c1ccccc12)Nc1ccc2c(c1)OCO2	3	8	64*	90	3	0	x	x
N#C/C(=C/c1ccc(N2CCOCC2)o1)c1ccc(Cl)cc1	x	5	78*	130	x	12	x	x
C=CCn1c2ccccc2c(=O)c2cc(C#Cc3ccccn3)ccc21	-12	x	80*	132	-3	36	x	x
O=[N+]([O-])c1cccc(COc2ccccc2CN2CCCC2)c1	x	x	-7	x	x	x	x	x
COc1ccc(N2CSC3=C(C#N)C(c4cccc(OC)c4OC)CC(=O)N3C2)cc1 (stereo unspecified)	39	28*	89*	103	-5	37	x	x
